Screening data from PubChem.
Compounds with a hit are over-represented: about 19% of the library has one in this group of screens.
Chronic BCR inh = inhibitors of chronic active B-cell receptor signaling; ABC-DLBCL IkBa-CBG/CBR reporter, luminescence ratio, 4 h; 340,000 compounds, 0.05% hits; Potency, µM (series often up to 46.1 µM), for the others: top-dose activity change, negative = inhibition, most hits filed as inhibitors; active = well fitted inhibition curve with a large enough effect in the signal ratio, with a control signal flat, not every such curve was filed as active; inconclusive = small, poorly fitted or top-dose-only effect, or effect the other way, or a change in a side signal; the % refers to the signal ratio;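 note: potency is the fitted concentration of half-maximal effect; plate controls were basal doxycycline-induced cells for no effect and cells given 10 µM MG132 for full effect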
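Doxycycline induced both beetle luciferases in TMD8 lymphoma cells; IKK-driven degradation limits the IkappaBalpha-fused green signal, while red luminescence normalises for cell number and nonspecific effects. Compounds tested up to 46 uM, 4 hrs.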
DT40 TDP1 no CPT = qHTS for Inhibitors of human tyrosyl-DNA phosphodiesterase 1 (TDP1): qHTS in cells in absence of CPT; 420,000 compounds, 15% hits; DT40 Tdp1-/- hTDP1 cells, no CPT, ATP luminescence, 48 h; Potency, µM (series often up to 46.2 µM), without a hit: at the top dose activity change, negative = growth inhibition, actives largely listed as inhibitors; note: potency is the fitted concentration of half-maximal effect; % is set by controls: 0 for no effect and ±100 for the full control effect; nearly all actives have a fitted effect of over 55% in size
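A cellular qHTS used chicken DT40 cells lacking endogenous Tdp1 but carrying stably transfected human TDP1. Compounds were applied without camptothecin, and cell growth kinetics were judged by ATP-dependent luminescence after ≥48 hr.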
MCF10A rerep = inducers of DNA re-replication in MCF 10A breast cells; MCF 10A DNA re-replication, Hoechst nuclear intensity, 48 h; Potency, µM (top dose mostly 46.1 µM), inactives show top-dose activity, positive = re-replication, actives largely listed as activators; 350,000 compounds, 2.9% hits; AID 624296; note: potency is the fitted concentration of half-maximal effect; % of control where 0% means no effect; nearly all actives have a fitted effect of over 50% in size
IL1B secr inh = inhibitors of inflammasome signaling (IL-1 beta secretion) | THP-1 LPS/ATP IL-1B secretion, AlphaLISA, 16 h; active compounds read low | activity change, % at 57.5 µM | 360,000 compounds, 4.7% hits | AID 743279; in the data active = activity change below about -50%; inconclusive = mostly about -30% to -49%; note: % is set by controls: 0 for no effect and ±100 for the full control effect
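Secreted IL-1B measured by AlphaLISA bead assay after 16 h compound exposure of THP-1 cells; compounds (final up to 57.5 uM) added 1 h before LPS (250 ng/mL) and ATP (1.25 mM) stimulation; lower signal means less secretion.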
SW480 rerep = DNA re-replication induction in SW480 cells. SW480 DNA re-replication, Hoechst DNA content imaging, 48 h. Potency, µM (top dose mostly 46.1 µM), without a hit: at the top dose re-replication activation, actives largely listed as activators. 340,000 compounds, 1.8% hits. AID 624297; note: potency is the fitted concentration of half-maximal effect; % of control where 0% means no effect; nearly all actives have a fitted effect of over 55% in size
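Image-based read-out: total Hoechst fluorescence of nuclei (405 nm excitation, 500-530 nm emission), with hits raising the fraction of high-intensity nuclei. SW480 colon cells incubated 48 hr with compounds at 37 C.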
DT40 TDP1 CPT = DT40-hTDP1 cell growth loss with CPT; AID 686979; Potency, µM (doses to about 46.2 µM), for the others: at the highest dose activity change, negative = growth inhibition, hits mostly inhibitors; chicken DT40 Tdp1-/-;hTDP1 cells + 20 nM CPT, ATP luminescence, 48 h; 420,000 compounds, 12% hits; note: potency is the fitted concentration of half-maximal effect; % is set by controls: 0 for no effect and ±100 for the full control effect; nearly all actives have a fitted effect of over 55% in size
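Chicken DT40 Tdp1-/- cells complemented with human TDP1, 400 cells/well, exposed to compounds plus 20 nM camptothecin for at least 48 h at 37 C; viability read as ATP content by CellTiter-Glo luminescence.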
* = called active by the depositor; u = inconclusive; x = not tested or not shown; [ ] = another dose, or the depositor's remark. Unless noted, calls come from the whole dose curve; as a rule, active = well fitted curve in the direction sought with a large enough effect; inconclusive = small, poorly fitted or top-dose-only effect, or another doubt; inactive = no such curve, though single readings can be large; an effect the other way counts as inactive or inconclusive.

SMILES | Chronic BCR inh | DT40 TDP1 no CPT | MCF10A rerep | IL1B secr inh | SW480 rerep | DT40 TDP1 CPT
CCOC(=O)c1cccc(NC(=O)c2cc3c(=O)n(C)c4ccccc4c3n2C)c1 | x | 21µM* | x | x | x | u
O=C(c1noc2c1CCCCC2)N1CCN(c2cccc(C(F)(F)F)c2)CC1 | x | 16µM* | x | x | x | u
COc1ccc(-c2nc(C#N)c(N3CCCCC3)o2)cc1 | u | -26% | 9% | -11 | 7% | -5%
O=C(CN1CCCc2ccccc21)N/N=C/c1ccc(O)cc1O | u | 16µM* | u | 102 | u | u
Cc1ccc(NC(=O)C2(C)CCN2Cc2ccccc2OC(F)F)cc1 (centres undefined) | x | u | x | -16 | x | u
O=C(CSc1nc2ccccc2c(=O)[nH]1)c1cccs1 | u | 16µM* | 7% | 18 | -4%[9.22 µM] | 8.2µM*
Cc1ccc(S(=O)(=O)N2CCN(C(=O)CN3C(=O)c4ccc([N+](=O)[O-])cc4C3=O)CC2)c(C)c1 | 21% | 1% | 15% | 13 | 8% | 14%
COc1ccc(-c2cc(C(F)F)n3ncc(C(=O)Nc4ccc(C(=O)N5CCOCC5)cc4)c3n2)cc1 | 9% | 3.3µM* | -1% | u | 5% | 10µM*
